Bioassay records as filed in PubChem BioAssay.
Most compounds without a hit are left out; they make up all but 3.2% or so of the library.
Tau fibril FP – tau fibrillization inhibition (FP) | Potency, µM (top dose mostly 57.7 µM), without a hit: top-dose activity, negative = inhibition, hits mostly inhibitors | AID 1468 | 280,000 compounds, 0.39% hits | P10636 | K18 P301L tau heparin fibrillization, Alexa594 FP, 6 h; also: nearly all actives have a fitted effect of over 55% in size
Target sequence (P10636 561-689 P618L limits assumed): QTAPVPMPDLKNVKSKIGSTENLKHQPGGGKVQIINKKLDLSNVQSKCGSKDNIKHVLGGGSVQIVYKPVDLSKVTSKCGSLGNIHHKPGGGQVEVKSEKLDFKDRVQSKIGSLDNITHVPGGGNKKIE
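Quantitative HTS format: compounds meet 15 uM recombinant K18 P301L tau and Alexa 594-tau tracer in 100 mM sodium acetate pH 7; 20 uM heparin triggers fibrillization at 37 C over 6 hr; FP gives the signal.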
TRb-SRC2 inh – disrupts binding of human TR beta to SRC2. TRbeta-SRC2 peptide binding, fluorescence polarization; receptor liganded with 1 µM T3. AID 1469. 280,000 compounds, 0.065% hits. Potency, µM (titrated, usually from 106 µM), inactives show top-dose activity change, negative = inhibition, usual class: inhibitors;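 also: plate controls were bound peptide for no effect and peptide without receptor for full effect; nearly all actives have a fitted effect of over 50% in size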
Target sequence (P10828 whole entry, looked up): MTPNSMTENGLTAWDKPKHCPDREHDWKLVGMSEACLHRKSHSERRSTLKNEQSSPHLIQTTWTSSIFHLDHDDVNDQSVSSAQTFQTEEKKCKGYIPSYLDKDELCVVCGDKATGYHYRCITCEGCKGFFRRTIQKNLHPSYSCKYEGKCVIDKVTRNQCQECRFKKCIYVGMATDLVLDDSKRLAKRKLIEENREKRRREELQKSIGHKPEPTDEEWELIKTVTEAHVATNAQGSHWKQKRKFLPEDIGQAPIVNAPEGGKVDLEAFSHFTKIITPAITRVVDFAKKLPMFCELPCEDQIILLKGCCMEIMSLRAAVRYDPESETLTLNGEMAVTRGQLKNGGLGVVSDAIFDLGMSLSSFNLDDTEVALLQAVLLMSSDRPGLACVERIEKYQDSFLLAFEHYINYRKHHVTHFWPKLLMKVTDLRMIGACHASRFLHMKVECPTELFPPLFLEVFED
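Decrease in fluorescence polarization of 20 nM Texas Red SRC2 coactivator peptide flagged inhibition of its binding to 0.6 uM TRb LBD; 1 uM T3 included, incubation 5 hr, ex 555/em 632 nm.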
TexasRed fluor – Texas Red fluorescence interference in TRb-SRC2 counter-screen | AID 1479 | Potency, µM (titrated, usually from 106 µM), inactives show at the top dose fluorescence change, negative = quenching | 280,000 compounds, 0.29% hits | TRb/SRC2 Texas Red total fluorescence interference; active = well fitted curve in either direction with a large enough effect; inconclusive = small, poorly fitted or top-dose-only effect
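Human TRb ligand-binding domain at 0.6 uM with 20 nM Texas Red SRC2 peptide in Tris buffer containing 1 uM T3 and 5% DMSO, incubated with compound 5 h at ambient temperature. Total fluorescence (555/632 nm) calculated as parallel + 2 × perpendicular.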
RGS12 GoLoco inh – inhibitors of human Gai1-RGS12 GoLoco interaction (red fluorophore); Gai1:RGS12 GoLoco peptide FP, rhodamine, 10 min; Potency, µM (series often up to 61.6 µM), without a hit: at the highest dose activity, negative = inhibition, hits mostly inhibitors; P63096; 230,000 compounds, 0.44% hits; active = well fitted inhibition curve with a large enough effect, not every such curve was filed as active; inactive = no such curve, though single readings can be large or run the other way; also: nearly all actives have a fitted effect of over 30% in size
Tau ThT inhib – blocks human tau fibril formation measured by thioflavin T; P10636; recombinant tau K18 P301L, heparin-induced fibrillization, ThT fluorescence; Potency, µM (highest dose often 57.4 µM), for inactives: at the highest dose activity, negative = inhibition, usual class: inhibitors; 270,000 compounds, 2.1% hits; AID 1460; also: nearly all actives have a fitted effect of over 55% in size
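In this qHTS, human K18 P301L tau is incubated with compound and heparin for 6 hr at 37 C, and Thioflavin T fluorescence then reports fibril load.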
Tau fluor counter – counter-screen for tau fibril formation inhibitors; 280,000 compounds, 0.93% hits; Potency, µM (highest dose often 57.7 µM), for the others: at the top dose activity change, negative = decrease; tau K18 P301L Alexa594 fluorescence, heparin fibrillization; AID 1463; also: nearly all actives have a fitted effect of over 55% in size
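Human tau K18 P301L (15 uM unlabeled, 0.24 uM Alexa 594-labeled) in 100 mM sodium acetate pH 7 with 20 uM heparin, 6 hr at 37 C. ThT 30 uM added, 1 hr ambient; Alexa 594 FP and total fluorescence read at 555/632 nm.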
Numbers without * were called inactive; ? = inconclusive; . = no result shown; ! = repeats disagree; [ ] = another dose, or the depositor's remark. Unless noted, calls follow the shape of the dose curve; as a rule, active = well fitted curve in the direction sought with a large enough effect; inconclusive = small, poorly fitted or top-dose-only effect, or another doubt; inactive = no such curve, though single readings can be large; an effect the other way counts as inactive or inconclusive. Unless noted, % is scaled to controls: 0 for no effect and ±100 for the full control effect; potency is read from the fitted curve at half-maximal effect.

SMILES	Tau fibril FP	TRb-SRC2 inh	TexasRed fluor	RGS12 GoLoco inh	Tau ThT inhib	Tau fluor counter
CCOC(=O)c1nn(-c2ccccc2C)c(=O)c2c(N)scc12	18µM*	-3%	-1%	-11%	16µM*	-26%
Nc1ccc2oc(-c3cccc4ccccc34)nc2c1	7%	-1%	-4%	9%	?	16µM*[quencher]
C[C@@H](c1ccccc1)N1C(=O)[C@H]2[C@H]3[C@H](O)[C@H](O)C/C(=N/OCc4ccccc4)[C@@H]3CC[C@@H]2C1=O	-9%[11.6 µM]	2%[11.2 µM]	1%[11.2 µM]	.	-8%[11.5 µM]	-10%[11.6 µM]
COC(=O)C1=C(C(=O)OC)[C@@H]2N(Cc3ccccc3)c3ccccc3[C@@]23C[C@@H](C(=O)OC)N(S(=O)(=O)c2ccc(C)cc2)C3=N1	-3%[11.6 µM]	5%[11.2 µM]	-3%[11.2 µM]	2%[14.2 µM]	0%[11.5 µM]	-7%[11.6 µM]
Cc1ccc(-n2nc(-c3ccc(OC(F)(F)F)cc3)cc2N)cc1C	9%	-1%	-4%	-2%	?	11µM*[quencher]
COc1cccc(C(=O)C(C#N)=C(SC)SC)c1	?	-2%	-1%	-8%	25µM*	-19%
Cc1cc2cc(CNC(=O)c3ccc(S(=O)(=O)N4CCOCC4)cc3)ccc2n1C	?	40µM*	45µM*[fluorescent]	-102%	?	-5%
COC(=O)c1cc2c(-c3ccccc3)c(C)c3ccccn3c-2c1C(=O)OC	15%	-10%	1%	37%	16µM*	?
CC1=CC(=O)C=C(C)C1=NOC(=O)/C=C\c1ccccc1	?	2%	-2%	11%	16µM*	-17%
Nc1nc(N)c(N=Nc2ccc(C(=O)O)cc2)c(N)n1	4%	-1%	-5%	7%	14µM*	-10%
CN(C)Cc1cc(C(C)(C)C)ccc1-c1ccc(C(C)(C)C)cc1CN(C)C	.	.	.	8%[14.2 µM]	.	.
COc1ccc(/C=C2\SC(=S)N(CC3CCCO3)C2=O)cc1 (stereo unspecified)	-10%	2%	-4%	59%	?	-27%
CC1(OC(=O)C2CCCC2)C(=O)C=C2C=C(c3ccsc3)N(Cc3ccccc3)C=C2C1=O (stereo unspecified)	?	4%[11.2 µM]	8%[11.2 µM]	-2%[14.2 µM]	10µM*!	-5%[11.6 µM]
C=CCOc1ccccc1CNc1cccc(F)c1	9%	-5%	-1%	9%	?	?
Fc1cccc2sc(Nc3nc4cc5c(cc4s3)OCO5)nc12	-2%	-2%	-3%	-2%	7.9µM*	7.9µM*[quencher]
CN1/C(=C\C(=O)Nc2cccc(Cl)c2)C(C)(C)c2ccccc21	8%	-5%	0%	36%	?	14µM*[quencher]
Nc1ccc(N2CCCCC2)c2nonc12	?	?	-2%	7%	8.9µM*	?
CC(=O)OCC1OC(C#CC2=CCCCC2)C=CC1OC(C)=O (stereo unspecified)	-19%[11.6 µM]	4%[11.2 µM]	-4%[11.2 µM]	.	?	-10%[11.6 µM]
O=C(Nc1ncc([N+](=O)[O-])s1)c1cccc([N+](=O)[O-])c1	13%	12%	?	1%	18µM*	-14%
COc1ccc(Cl)cc1NC(=O)c1sc2nc(-c3ccc(OC)c(OC)c3)ccc2c1N	4%	0%	-21%	.	?	?
C[N+]1(CCOc2ccc([N+](=O)[O-])cc2)CCOCC1	-2%	-9%	-4%	18µM*	11%	4%
Cc1ccc(-c2noc(CSc3nnc(C)n3-c3ccc(C)cc3)n2)cc1	5%	-25%[53 µM]	0.11µM*[quencher]	.	-16%	-5%
COc1ccc2oc(=O)c(-c3nnc(-c4ccc(C)cc4)o3)cc2c1	-8%	-17%[53 µM]	20µM*[quencher]	.	-8%	1%
O=[N+]([O-])c1ccc(Nc2c3ccccc3nc3ccccc23)cc1	?	2%	-2%	-7%	10µM*	11µM*[quencher]
Fc1ccccc1N=C1NN=C(c2ccccc2)CS1	?	-4%	-2%	5%	22µM*	?
SMILES	Tau fibril FP	TRb-SRC2 inh	TexasRed fluor	RGS12 GoLoco inh	Tau ThT inhib	Tau fluor counter
CCOC(=O)c1cc2c(ccn2C)n1CC(=O)N(C)C	2%	-3%	-6%	0%	0%	-1%
CCN(CC)c1nc2c3c(nc4c(c3c1C#N)CC(=O)N4c1ccc(Cl)cc1)NC(C)=N2	?	5%	-2%	.	16µM*	?
NC(N)=NCCC[C@H](N)C(=O)NCC(=O)N[C@@H](CC(=O)O)C(=O)N[C@@H](CO)C(=O)O	.	0%	-2%	.	.	.
CN(C)C(=O)c1ccc(-c2ccc3ncnc(NCc4ccccc4)c3c2)cc1	.	.	.	9%	.	.
COCc1cc(/C=N\NC(=O)COc2ccccc2)ccc1OC	0%	1%	1%	5%	-13%	-7%
NS(=O)(=O)c1ccc(Nc2nc(-c3ccc(O)cc3)cs2)cc1	20%	12%	?	-7%	13µM*	?
O=C(CNc1ccccc1)c1ccc([N+](=O)[O-])cc1	?	4%	0%	-12%	14µM*	?
N#CC(C#N)=C(N)/C(C#N)=C/c1cc(O)c(O)c(O)c1	?	-2%	-11%	179%	11µM*	?
COC(=O)C[C@H]1c2ccccc2[C@H]2C(=C[C@@H](C)[C@H]3C(=O)N(O)C(=O)[C@H]32)N1C(=O)OC	0%[11.6 µM]	1%[11.2 µM]	-1%[11.2 µM]	-3%[14.2 µM]	-4%[11.5 µM]	-3%[11.6 µM]
COCCn1c(=O)c(-c2ccc(F)cc2)nc2cnc(N3CCOCC3)nc21	.	.	.	-2%	.	.
CCOc1cc(/C=C2\C(=O)N(CCc3ccc(OC)c(OC)c3)C(C)=C2C(=O)OC)ccc1O	?	0%	3%	-28%	28µM*	?
O=C(CSc1nc(-c2ccc(F)cc2)[nH]c1-c1ccc(F)cc1)Nc1ccc2c(c1)OCCO2	-14%	2%	-2%	.	?	8.9µM*[quencher]
O=C1c2cc(O)cc(O)c2OC[C@@H]1c1ccc(O)c(O)c1	.	0%	-3%	.	.	.
FC(F)(F)c1ccc2c(c1)N1CCCC1CN2 (stereo unspecified)	-7%	-11%	-4%	70%	18µM*	?
COc1cccc2c1C(=O)c1c(O)c3c(c(O)c1C2=O)C[C@@](O)(C(=O)CO)C[C@@H]3OC1CC(N)C(O)C(C)O1 (stereo partly specified)	.	20µM*	32µM*[fluorescent]	-5%	.	.
O=C(/C=C/c1cccs1)Nc1ccc(N2CCOCC2)c(S(=O)(=O)Nc2ccccc2Cl)c1	?	16%	2%	22%	-5%	?
O=C(/C=C/c1ccco1)NC(=S)Nc1ccccn1	0%	-16%	-2%	32%	?	-22%
O=S(=O)(c1ccc2nc(-c3ccccc3)[nH]c2c1)N1CCN(c2cccc(Cl)c2)CC1	?	-1%	-7%	7%	-4%	?
CCOC(=O)N1CCN(C(=O)c2c(N)no[n+]2[O-])CC1	?	-7%	-2%	-10%	25µM*	-11%
COc1ccc(-c2csc(Nc3ccc(S(N)(=O)=O)cc3)n2)cc1	?	2%	-4%	5%	?	13µM*[quencher]
